GIRK2 activ: activators of human GIRK2 potassium channels. 63,000 tested, 0.05% active. G protein-activated inward rectifier potassium channel 2 (Homo sapiens), P48051. calls only for hits at 25 µM. HEK293-GIRK2 thallium flux, Thallos fluorescence, MPD; call rule not given here
Target sequence (P48051 whole entry, looked up): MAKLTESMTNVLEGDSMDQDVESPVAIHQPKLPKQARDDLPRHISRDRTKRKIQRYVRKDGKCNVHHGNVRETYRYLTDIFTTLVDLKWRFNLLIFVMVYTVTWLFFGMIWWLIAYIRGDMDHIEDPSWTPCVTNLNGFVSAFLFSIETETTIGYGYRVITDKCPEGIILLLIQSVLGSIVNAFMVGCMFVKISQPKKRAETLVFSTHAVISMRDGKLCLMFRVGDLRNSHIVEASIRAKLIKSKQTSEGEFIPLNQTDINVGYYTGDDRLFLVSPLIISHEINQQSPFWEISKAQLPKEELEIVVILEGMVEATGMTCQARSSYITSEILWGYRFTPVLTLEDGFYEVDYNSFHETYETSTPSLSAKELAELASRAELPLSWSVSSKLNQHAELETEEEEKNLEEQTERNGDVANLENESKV
Large screens that a line does not name were inactive. Shown is part of a subset that was picked to be rich in hits.

Cc1cc(OCC(=O)O)c(C(C)C)cc1Br	none
CS(=O)(=O)c1ccc2nc(N(Cc3ccco3)C(=O)C3CCCCC3)sc2c1	GIRK2 activ active
O=S(=O)(NCC#CCN1CCCC1)c1cccc2cccnc12	none
Cc1noc(C)c1CCC(=O)NCc1nc2ccccc2[nH]1	none
CCCCOc1ccc(C(=O)N(Cc2ccco2)c2nc3ccc(S(C)(=O)=O)cc3s2)cc1	none
CS(=O)(=O)N1CCC(C(=O)N2CCN(CC(F)(F)F)CC2)CC1	none
COc1cc(OC)c(NC(=O)c2nnn(-c3ccccc3C)c2-c2ccncc2)cc1Cl	GIRK2 activ active
CN(CC(=O)NC1CCCC1)c1nc2c(C(F)(F)F)cccc2s1	none
Cc1cccc(-c2csc3c(=O)[nH]c(N4CCC(C(=O)NC(C)c5ccc(F)cc5)CC4)nc23)c1 (centres undefined)	none
O=C(Nc1ccc(F)cc1)C1CCN(S(=O)(=O)c2ccc(F)cc2)CC1	none
COc1ccc(NC(=O)Cn2nc3ccc(-c4ccc(Cl)cc4)nn3c2=O)cc1	none
COC(=O)N1CCc2ccc(Br)cc2C1C(=O)Nc1ccc(SC)cc1 (centres undefined)	none
Cc1ccccc1-n1nnc(C(=O)N2CCN(S(C)(=O)=O)CC2)c1-c1ccncc1	none
COc1cc(C(=O)Nc2nnc(-c3cccs3)o2)cc(OC)c1OC	none
CCN(CC)c1ccc(-c2noc(CN3CCCCC3C)n2)cn1 (centres undefined)	GIRK2 activ active
O=C(NCCOc1ccccc1)NCCc1ccoc1	none
COc1cccc2cc(C(=O)N3CCC(Oc4cnccn4)CC3)c(=O)oc12	none
Cc1ccc(N2CN(CC(=O)Nc3ccccc3Cl)S(=O)(=O)c3cccnc32)cc1	none
COc1cccc(-n2nnc(C(=O)NCc3ccc(C(C)C)cc3)c2-c2ccncc2)c1	none
COC(=O)N1CCc2ccc(F)cc2C1C(=O)Nc1cccc(C)n1 (centres undefined)	none
Cc1nc(Nc2ccccn2)cc(N2CCN(C(=O)c3ccccc3C(F)(F)F)CC2)n1	none
O=C(CN1CC(c2nc(-c3ncccn3)no2)C1)N1CCN(c2ccc(Cl)cc2)CC1	none
O=C(CCCS(=O)(=O)Cc1ccccc1)Nc1nc2c(F)cc(F)cc2s1	none
Cc1ccc2c(=O)c(C(=O)N3CCOCC3)cn(CC(=O)NCc3ccc(F)cc3)c2n1	none
CCOC(=O)c1cn[nH]c1S(=O)(=O)Nc1cccc(CC)c1	none
O=C(C(c1ccccc1)c1ccccc1)N1CCCSCC1CN1CCCC1 (centres undefined)	none
O=C(NCc1ccc(Cl)cc1)N1CCN(c2ccc(-c3noc(C4CC4)n3)cn2)CC1	none
Cc1cc(C)n(-c2ccc(=O)n(CCNC(=O)CCn3cnc4ccccc4c3=O)n2)n1	none
COc1ccc(-c2c(-c3ccc(OC)cc3O)ncnc2C(F)(F)F)cc1	none
CCc1cnc(NC(=O)CSc2nnnn2-c2ccc(C(C)C)cc2)s1	none
CSc1ccc(CNC(=O)c2nnn(-c3ccccc3C)c2-c2ccncc2)cc1	none
Cc1cc(NC(=O)Cc2ccc3c(c2)OCO3)n(-c2nc3ccccc3s2)n1	none
CN(C)C(=O)Oc1cc(OCc2ccccc2)c2c(=O)cc(-c3ccccc3)oc2c1	none
CC1=C(C(=O)Nc2cccc(Cl)c2)C(c2ccc(Cl)c([N+](=O)[O-])c2)NC(=S)N1 (centres undefined)	none
COc1cccc(S(=O)(=O)N2CCN(c3ccc(Cl)c(Cl)c3)CC2)c1	none
CC(C)c1nnc(C2CCN(CC(=O)Nc3cccnc3)CC2)o1	none
CCSc1nnc(NC(=O)c2ccc(S(=O)(=O)NCc3cccs3)o2)s1	none
CCn1cc(/C=c2/sc3n(c2=O)C(c2ccccc2)C(C(=O)Nc2ccccc2C)=C(C)N=3)c(C)n1 (centres undefined)	none
COc1cc(S(=O)(=O)N2CCCCC2C)c(OC)cc1C (centres undefined)	none
CCN(CC)c1ccc(-c2noc(CN3CCN(c4ccccc4Cl)CC3)n2)cn1	none
O=C(Cn1nc2c(c1NC(=O)c1ccco1)CSC2)NCc1ccccc1	none
CCOC(=O)Cn1c(=O)c2c(nc3n(-c4ccccc4OC)c(-c4ccccc4)cn23)n(C)c1=O	none
CCOC(=O)c1cn[nH]c1S(=O)(=O)N1CCN(c2cccc(C)c2)C(C)C1 (centres undefined)	GIRK2 activ active
Cc1noc(C2(NC(=O)C(C)Oc3ccccc3)CCCCC2)n1 (centres undefined)	none
COc1ccc(NC(=O)c2nnn(-c3ccccc3C)c2-c2ccncc2)c(C)c1	GIRK2 activ active
COc1cccc(CNC(=O)c2nnn(-c3ccccc3Cl)c2-c2ccncc2)c1	none
CCOC(=O)C1=C(C)N=c2s/c(=C/c3cn(C)nc3C)c(=O)n2C1c1ccc(OC)cc1 (centres undefined)	none
Cc1nc(N2CCCC2)nc(C)c1NC(=O)c1cccs1	none
COc1cccc(CNC(=O)c2nnn(-c3cccc(OC)c3)c2-c2cccnc2)c1	none
CCCN(C)c1nccn2c(=O)n(CC(=O)Nc3cccc(C(C)C)c3)nc12	none
CCN(CC)c1ccc(-c2noc(CN3CCSCC3)n2)cn1	none
CCOC(=O)C1=C(C)N=c2s/c(=C/c3c(C)nn(C)c3C)c(=O)n2C1c1ccccc1 (centres undefined)	GIRK2 activ active
